For part of these data: Measured potencies and affinities stand elsewhere.
What was measured:
[1] = test system: Staphylococcus aureus; experiment: Antibacterial activity against Staphylococcus aureus MRSA ATCC 43300 (CO-ADD:GP_020); MIC in CAMBH media using NBS plates, by Resazurin F(560/590); format: functional; conditions: Concentration 20 uM, ASSAY_TEST Inhibition of Bacterial Growth, detection method Resazurin, Fluorescence (ex560/em590), MEDIA CAMHB, plate type 384well, CORNING #3640, time 18 hr
[2] = test system: Acinetobacter baumannii; experiment: Antibacterial activity against Acinetobacter baumannii ATCC 19606 (CO-ADD:GN_034); MIC in CAMBH media using NBS plates, by Resazurin F(560/590); format: functional; conditions: Concentration 20 uM, ASSAY_TEST Inhibition of Bacterial Growth, detection method Resazurin, Fluorescence (ex560/em590), MEDIA CAMHB, plate type 384well, CORNING #3640, time 18 hr
[3] = test system: Escherichia coli; experiment: Antibacterial activity against Escherichia coli ATCC 25922 (CO-ADD:GN_001); MIC in CAMBH media using NBS plates, by Resazurin F(560/590); format: functional; conditions: Concentration 20 uM, ASSAY_TEST Inhibition of Bacterial Growth, detection method Resazurin, Fluorescence (ex560/em590), MEDIA CAMHB, plate type 384well, CORNING #3640, time 18 hr
[4] = test system: Klebsiella pneumoniae; conditions: Concentration 20 uM; ASSAY_TEST Inhibition of Bacterial Growth; detection method Absorption (OD600); MEDIA CAMHB; plate type 384well; NBS; CORNING #3640; time 18 hr
[5] = test system: Candida albicans; conditions: 20 µM
[6] = test system: Cryptococcus neoformans; conditions: Concentration 20 uM; ASSAY_TEST Inhibition of Fungal Growth; detection method Resazurin; Absorption (OD600-OD570); plate type 384well; NBS; CORNING #3640

SMILES	Inhibition [1]	Inhibition [2]	Inhibition [3]	Inhibition [4]	Inhibition [5]	Inhibition [6]
Cc1cc(/C=C2\SC(=S)NC2=O)cc(C)c1O	-3.17%	-16.06%	6.56%	6.27%	8.55%	-10.24%
COc1cc2c(NCCCCCO)ncnc2c(OC)c1OC	13.68%	10.53%	6.4%	13.53%	0.91%	-4.07%
S=C1SCN(CCc2ccccc2)CN1CCc1ccccc1	-3.89%	1.92%	3.19%	4.28%	31.3%	-3.46%
O=C1NC(=S)S/C1=C\c1ccccc1C(=O)O	-3.3%	-13.4%	1.72%	11.85%	14.4%	-5.59%
COc1cc2c(cc1OC)[N+]([O-])=C(c1ccccc1)C2=O	11.49%	-5.23%	9.41%	-2.97%	13.8%	-4.84%
CC(=O)Nc1ccc(Cc2nc3c(=O)n(C)c(=O)n(C)c3[nH]2)cc1	10.98%	-13.87%	3.26%	6.41%	3.5%	-7.42%
C[C@@]1(c2ccccc2)O[C@@H]2C[C@H]3[C@@H]4CCC5=CC(=O)C=C[C@]5(C)[C@@]4(F)[C@@H](O)C[C@]3(C)[C@]2(C(=O)CO)O1 [AMCINAFIDE]	5.72%	-8.64%	8.97%	3.86%	4.92%	-9.65%
CCOC(=O)N1CCN(Cc2c(O)ccc3ccccc23)CC1	1.46%	-8.59%	8.73%	12.37%	3.24%	-5.96%
Oc1ccnc(Nc2ccc(Cl)cc2)n1	11.15%	-11.5%	6.59%	-5.88%	0.12%	-10.08%
CNc1nc(SC)n(C)c(=O)c1N=O	10.57%	-4.07%	13.38%	9.07%	-3.41%	-15.4%
CCCCC[C@H](O)/C=C/[C@@H]1[C@@H](C/C=C\CCCC(=O)O)[C@@H](O)C[C@H]1O.NC(CO)(CO)CO [DINOPROST TROMETHAMINE]	12.44%	-5.18%	11.57%	16.21%	-0.17%	-7.36%
Nc1ccccc1SC1CC(=O)N(c2ccc(Cl)c(Cl)c2)C1=O (centres undefined)	1.48%	12.22%	0.8%	8.81%	8.62%	-1.72%
OC(c1ccccc1)(c1ccccc1)c1nccn1-c1ccccc1	0.11%	-3.61%	5%	3.43%	1.72%	-7.88%
Cc1ccc(NC(=O)NNC(=O)CSC2CCc3ccccc32)c(C)c1 (centres undefined)	19.06%	5.57%	0.84%	5.08%	2.67%	-10.98%
COc1ccc(N/C=C2\C(=O)CCc3c2oc2cc(Cl)c(O)c(Cl)c32)cc1	7.05%	-14.01%	13.43%	4.7%	3.38%	-7.04%
CSC(=O)NC(=O)NC(=O)c1ccc([N+](=O)[O-])cc1	9.19%	0.18%	3.52%	12.66%	-0.48%	44.26%
COC(=O)c1ccccc1NCCO	-8.89%	2.46%	10.44%	7.33%	-0.42%	-9.6%
COc1ccc(Nc2cc(Cl)ccc2C(=O)O)cn1	-1.71%	14.76%	0%	20.74%	22.9%	-8%
Cc1ccc(C#CC(C)(O)C(C)(C)C)cn1 (centres undefined)	4.47%	10.01%	1.4%	18.58%	7.24%	-1.46%
Cc1nc2ccccc2c(N)c1-c1cc(C)c2c(C)nc3ccccc3c2n1	-4.42%	8.74%	-14.9%	5.08%	2.89%	18.77%
Fc1ccc(-c2cc(-c3cccs3)cc(-c3ccccc3)n2)cc1	2.48%	12.33%	-3.88%	7.87%	6.36%	-7.45%
Cc1ccc(Nc2ccc(N)cc2S(=O)(=O)O)cc1	11.37%	8.99%	-1.31%	9.09%	3.65%	-9.37%
Nc1c(Cl)cc(S(N)(=O)=O)cc1S(N)(=O)=O	4.27%	9.37%	1.27%	26.17%	17.5%	-1.7%
O=C1NCCc2c1[nH]c1ccccc21	-13.58%	-2.97%	-11.15%	6.5%	2.99%	-7.2%
CC(C)N(Cc1ccccc1)S(=O)(=O)c1nc(C(C)(C)C)n[nH]1	14.24%	7.66%	0.73%	17.58%	0.76%	-4.79%

SMILES	Inhibition [1]	Inhibition [2]	Inhibition [3]	Inhibition [4]	Inhibition [5]	Inhibition [6]
Sc1ncnc2c1cnn2-c1ccccc1	-0.19%	-10.1%	15.12%	7.13%	16.7%	30.67%
OCc1nnn(-c2ccccc2)c1CO	11.04%	-9.88%	7.14%	22.49%	-4.02%	-6.38%
CSc1nc(O)cc(Cl)n1	-1.6%	-4.84%	7.44%	11.43%	2.04%	-0.01%
COc1cc(C(=O)c2cocc2C(=O)c2ccc3c(c2)OCO3)cc(OC)c1OC	27.15%	-6.33%	12.62%	6.01%	3.29%	14.1%
Clc1ccc(/C=C/c2nc(Cl)c(-c3ccc(Cl)cc3)c(Cl)n2)cc1	8.11%	11.58%	9.97%	19.84%	4.64%	-12.98%
[O-][n+]1ccc(CC(O)(C(F)(F)F)C(F)(F)F)cc1	-9.72%	-5.31%	-11.83%	9.87%	4.37%	-2.34%
CCOC(=O)Cc1csc2nc(-c3ccccc3)nn12	-0.44%	-7.19%	5.98%	-2.91%	3.06%	-9.7%
Oc1ccc(Cl)nn1	1.52%	-4.23%	4.23%	8.48%	0.96%	1.34%
COc1ccc2nc3cc(Cl)ccc3c(Nc3cc(C(C)C)c(O)cc3C)c2c1	18.28%	-16.67%	18.01%	9.53%	-0.84%	-12.42%
CC(C)=CCC/C(C)=C\C(N)=O	-1.13%	-1.29%	11.31%	-1.44%	-0.52%	-3.28%
CC(=O)Nc1ccc(OC(=O)Oc2ccc(NC(C)=O)cc2)cc1	37.09%	-4.35%	7.78%	22.87%	5.36%	-3.28%
NC(=O)C1=C(N)c2ccccc2C1c1ccccc1 (centres undefined)	-22.4%	2.22%	-18.86%	1.18%	4.94%	28.25%
Clc1ccc(Oc2nc3c(Cl)cccc3s2)cc1Cl	12.48%	12.9%	4.52%	1.06%	1.36%	-15.72%
CCOC(=O)/C(C#N)=C\c1c[nH]c2ccccc12	-10.31%	-2.58%	-10.08%	2.71%	3.53%	2.4%
O=c1oc(-c2ccccc2)c(-c2ccccc2)c2ccccc12	13.22%	4.08%	7.81%	4.41%	1.88%	-4.28%
CNC(=O)Nc1ccc(S(N)(=O)=O)cc1	-4.03%	14.32%	-4.85%	19.46%	3.31%	0.61%
CC1=C(c2ccccc2)C=NNCC1=O	7.06%	-11.86%	19.62%	15.54%	3.87%	-8.22%
NC(=S)N/N=C/c1cc(-c2cccc(N)c2)ccn1	-5.52%	27.53%	11.56%	45.35%	1.87%	-12.06%
CCOC(=O)c1c(C)c(C(=O)OCC)n(C)c1C	8.23%	6.43%	-8.3%	6.99%	4.68%	10.56%
CC1=CC(=O)C(/C(C)=N/c2ccccc2Cl)C(=O)O1 (centres undefined)	7.59%	14.34%	-12.7%	12.66%	20.8%	0.4%
O=C(Nc1ccc2ncccc2c1)Nc1ccc2ncccc2c1	9.01%	-26.89%	13.25%	9.25%	0.58%	-19.53%
Nc1nc(N)c(/N=N/c2ccc(S(N)(=O)=O)cc2)c(O)n1	11.8%	-8.6%	-8.26%	23.84%	0.97%	-15.08%
CC(=O)OC1COC(OC(C)=O)CO1 (centres undefined)	-14.46%	-1.98%	-12.48%	0.6%	-0.61%	10.42%
Nc1ccc(Nc2ccccc2)c(S(=O)(=O)O)c1	8.54%	9.36%	-14.68%	15.42%	18.9%	17.91%

— ChEMBL document CHEMBL4296182, “CO-ADD screening of NIH NCI Diversity Set V”
